Measurements from PubChem BioAssay AID602405 (Broad Institute, 2012).
In all, about 360,000 compounds went through this assay and about 350 (0.097%) were called active. Cut-off read from the data, not from the text of the source: active = inhibition above about 16% (passing the limit was not always enough); inconclusive = no clear call, values can overlap the other calls; inactive = below that. Many of the other results were omitted from the sample, so actives are more common in it than they were.

Tested on: UDP-N-acetylbacillosamine N-acetyltransferase PglD (Campylobacter jejuni)
Experiment: blockers of PglD enzyme activity – biochemical, DTNB colorimetric, single point, primary screen (AID 602405)
Conditions: purified PglD enzyme, DTNB colorimetric CoA detection; at 12.5 µM; active compounds read high

SMILES | inhibition
C[C@@H]1CCCCO[C@@H](CN(C)Cc2ccc(C(=O)O)cc2)[C@H](C)CN([C@H](C)CO)C(=O)c2cc(NC(=O)Nc3ccc(F)cc3)ccc2O1 | 0.576% (inactive)
CCOC(=O)C1CCN(CC(=O)Nc2ccc(OC)c(S(=O)(=O)N3CCCCC3)c2)CC1 | 2.34% (inactive)
COc1ccccc1-c1cnc2c(c1)C(=O)N([C@@H](C)CO)C[C@@H](C)[C@H](CN(C)Cc1cccnc1)O2 | 1.03% (inactive)
CCCNC(=O)[C@H]1[C@H](CO)[C@H]2Cn3c(ccc(C4=CCCC4)c3=O)[C@H]2N1C(=O)CC1CC1 | 0.913% (inactive)
O=C([C@H]1[C@H](CO)[C@H]2Cn3c(cccc3=O)[C@@H]1N2Cc1cocn1)N1CCCCC1 | -0.522% (inactive)
CC(C)CCNC(=O)c1ccc2c(Cl)c3c(nc2c1)CCC3 | 58.9% (active)
CCC(=O)N1[C@@H](CO)[C@@H]2c3ccccc3N(C(=O)c3ccccc3F)C[C@@H]21 | -0.466% (inactive)
C[C@@H]1CN([C@@H](C)CO)S(=O)(=O)c2ccc(C#Cc3cccnc3)cc2O[C@@H]1CN(C)C(=O)CN(C)C | 0.034% (inactive)
Cc1ccc(NC(=O)CNCc2ccccn2)cc1S(=O)(=O)N(C)C | 20.4% (active)
C/C=C/c1ccc2c(c1)O[C@H](CN(C)C(C)=O)[C@H](C)CN([C@H](C)CO)S2(=O)=O | -0.698% (inactive)
Cc1ccc(C(=O)N/C(=C/c2cccnc2)C(=O)O)cc1 | -2.85% (inactive)
CCC(=O)Nc1ccc2c(c1)C(=O)N(C)C[C@@H](OC)[C@H](C)CN(Cc1ccccc1C(=O)O)[C@@H](C)CO2 | 1.3% (inactive)
CC(=O)N1C[C@@H]2[C@H](c3ccccc31)[C@H](CO)N2Cc1ccc(Cl)cc1 | 2.15% (inactive)
O=C(NCCc1ccc(Cl)cc1)C1CCCN1C(=O)NCc1ccccc1 (centres undefined) | 1.86% (inactive)
N#C[C@H]1[C@@H](c2ccc(-c3ccccc3F)cc2)[C@H](CO)N1C(=O)c1ccccn1 | -0.127% (inactive)
COc1cccc(S(=O)(=O)N2CCCCN3[C@H](CO)[C@H](c4ccc(-c5ccncc5)cc4)[C@H]3C2)c1 | 2.87% (inactive)
CCCNC(=O)C[C@H]1C[C@@H]2c3cc(NC(=O)c4ccc5c(c4)OCO5)ccc3O[C@@H]2[C@@H](CO)O1 | -7.26% (inactive)
CO[C@@H]1CC[C@@H]2CCOc3ccc(C#N)cc3C(=O)N(C)C[C@@H](OC)[C@@H](C)C(=O)N(C)C[C@H]1O2 | 2.01% (inactive)
O=C(C[C@H]1C[C@@H]2c3cc(NC(=O)C4CCC4)ccc3O[C@@H]2[C@@H](CO)O1)NCCN1CCCCC1 | 3.36% (inactive)
CCC(=O)Nc1ccc2c(c1)C(=O)N(C)[C@@H]1CC[C@@H](CC(=O)N[C@@H](C)c3ccccc3)O[C@@H]1CO2 | 2.31% (inactive)
COCC#Cc1cnc2c(c1)C(=O)N([C@@H](C)CO)C[C@@H](C)[C@H](CN(C)C(=O)C1CCOCC1)O2 | 4.25% (inactive)
O=C(C[C@@H]1CC[C@@H]2[C@H](COC[C@H](O)CN2Cc2cccc(F)c2)O1)NCc1ccncc1 | -0.388% (inactive)
CCCN1C[C@H](C)[C@@H](OC)CN(C)C(=O)c2ccc(NC(=O)C3CCOCC3)cc2OC[C@H]1C | 0.0955% (inactive)

SMILES | inhibition
CCCOc1ccc(F)cc1-c1cc(C(=O)Nc2ccc(F)cc2)[nH]n1 | 21.5% (active)
C[C@H]1CCCCO[C@H](CN(C)C(=O)CCC(F)(F)F)[C@@H](C)CN([C@@H](C)CO)C(=O)c2cc(NC(=O)Nc3ccc4c(c3)OCO4)ccc2O1 | 0.932% (inactive)
O=C(Nc1ccccc1F)N1C[C@H]2[C@@H](c3ccccc31)[C@@H](CO)N2C(=O)Cc1cccnc1 | 5.55% (inactive)
CC(C)C#Cc1ccc([C@@H]2[C@H]3CN(C(=O)NC(C)C)CCCCN3[C@H]2CO)cc1 | 1.97% (inactive)
COCC#Cc1ccc2c(c1)O[C@@H](CN(C)C(C)=O)[C@H](C)CN([C@H](C)CO)S2(=O)=O | 2.69% (inactive)
Cc1noc(C)c1NC(=O)Nc1ccc2c(c1)C(=O)N([C@H](C)CO)C[C@H](C)[C@H](CN(C)C(=O)C1CCCCC1)OCCCC[C@@H](C)O2 | 0.321% (inactive)
O=C(NNC(=O)c1ccco1)Nc1ccccc1 | 3.41% (inactive)
CCCNC(=O)N1C[C@@H]2[C@H](c3ccccc31)[C@@H](CO)N2C(=O)NC(C)C | 4.12% (inactive)
OC[C@@H]1Nc2ccc(-c3ccc(F)cc3)cc2[C@@H]2[C@H]1CCN2Cc1ccc(F)cc1 | 0.0285% (inactive)
CC(C)C(=O)Nc1ccc2c(c1)C(=O)N(C)[C@@H]1CC[C@@H](CC(=O)NCCc3ccccc3)O[C@H]1CO2 | -3.51% (inactive)
CO[C@@H]1CN(C)C(=O)c2ccc(NC(=O)C3CCCCC3)cc2OC[C@@H](C)N(Cc2nccs2)C[C@@H]1C | 1.22% (inactive)
C=CC1=C(C(=O)O)N2C(=O)[C@@H](NC(=O)/C(=N/OCC(=O)O)c3csc(N)n3)[C@H]2SC1 | 71% (active)
CC(=O)N(C)C[C@H]1Oc2cc(C#CCN(C)C)ccc2S(=O)(=O)N([C@H](C)CO)C[C@H]1C | -4.02% (inactive)
CN1C(=O)c2cc(NC(=O)C3CC3)ccc2OC[C@@H]2O[C@H](CC(=O)NCC3CCCCC3)CC[C@@H]21 | 0.676% (inactive)
O=C(NCc1ccncc1)C1CCN(C(=O)c2cccc(Cl)c2)CC1 | 22.3% (active)
CCN(CC(=O)Nc1ccc(C)c(S(=O)(=O)N(C)C)c1)Cc1ccccc1 | -3.38% (inactive)
COc1ccc(-c2ccc3c(c2)O[C@@H](CN(C)CC2CCOCC2)[C@@H](C)CN([C@@H](C)CO)S3(=O)=O)cc1 | -0.251% (inactive)
CC(C)CNS(=O)(=O)c1ccc(CCC(=O)NCc2ccc(Cl)cc2)cc1 | 0.729% (inactive)
C[C@@H]1CN([C@H](C)CO)C(=O)Cc2cc(NC(=O)C3CCCCC3)ccc2O[C@@H]1CN(C)S(C)(=O)=O | 56.5% (inactive)
C[C@H]1CN([C@@H](C)CO)C(=O)c2cc(NC(=O)Cn3cnnn3)ccc2O[C@H]1CN(C)S(C)(=O)=O | -4.84% (inactive)
C[C@@H]1CN([C@H](C)CO)S(=O)(=O)c2ccc(-c3cccc(C#N)c3)cc2O[C@@H]1CN(C)C(=O)Nc1ccccc1F | -1.07% (inactive)
COc1ccc(NC(=O)Nc2ccc3c(c2)C(=O)N([C@@H](C)CO)C[C@H](C)[C@H](CN(C)C(=O)Nc2ccccc2)OCCCC[C@@H](C)O3)cc1 | 1.95% (inactive)
COc1ccccc1C(=O)Nc1ccc(C)c(S(=O)(=O)N2CCCCC2)c1 | -5.07% (inactive)

SMILES | inhibition
CO[C@@H]1CN(C)C(=O)c2cc(NC(=O)C3CC3)ccc2OC[C@H](C)N(Cc2ccc(F)cc2)C[C@@H]1C | -0.858% (inactive)
CC=Cc1ccc2n(c1=O)C[C@H]1[C@H](CO)[C@@H](C(=O)NCc3ccncc3)N(Cc3cncnc3)[C@@H]21 (mixture of isomers) | -1.52% (inactive)
C[C@H](O)C#Cc1ccc2c(c1)O[C@@H](CN(C)C(=O)C1CCCCC1)[C@H](C)CN([C@@H](C)CO)S2(=O)=O | -1% (inactive)
COC(=O)C[C@@H]1CC[C@H]2[C@@H](COC[C@H](O)CN2C(=O)Nc2ccccc2OC)O1 | -0.947% (inactive)
COc1cccc(-c2ccc3c(c2)O[C@H](CN(C)Cc2ccncc2)[C@H](C)CN([C@H](C)CO)S3(=O)=O)c1 | -0.814% (inactive)
CC(C)NC(=O)N[C@H]1C=C[C@H](CC(=O)NCCN2CCCC2)O[C@@H]1CO | 0.57% (inactive)
CN(C)/C=C1\C=C(c2ccccc2)OC1=O | -0.491% (inactive)
CCCC(=O)Nc1ccc(C(=O)NCCCn2ccnc2)cc1 | -0.628% (inactive)
CCCN1C[C@@H](C)[C@@H](OC)CN(C)C(=O)c2ccc(NS(C)(=O)=O)cc2OC[C@@H]1C | 0.769% (inactive)
Cc1ccc(S(=O)(=O)N2CCC(C(=O)NCC3CCCO3)CC2)cc1 (centres undefined) | 34.1% (active)
CCCOc1ccc(F)cc1-c1cc(C(=O)Nc2ccc(F)c(Cl)c2)[nH]n1 | -24.9% (inactive)
C/C=C/c1ccc2c(c1)O[C@@H](CN(C)C(=O)C1CCOCC1)[C@H](C)CN([C@H](C)CO)S2(=O)=O | -2.4% (inactive)
COc1ccc(S(=O)(=O)Nc2ccc3c(c2)C(=O)N([C@H](C)CO)C[C@@H](C)[C@H](CN(C)S(=O)(=O)c2ccc(C)cc2)O3)cc1 | 4.85% (inactive)
C[C@H](CO)N1C[C@H](C)[C@H](CN(C)S(=O)(=O)c2cn(C)cn2)OCCCC[C@H](C)Oc2ccc(N(C)C)cc2C1=O | -2.91% (inactive)
Cc1ccc(S(=O)(=O)N(C)C[C@H]2Oc3c(NC(=O)c4ccc(-c5nccs5)cc4)cccc3C(=O)N([C@H](C)CO)C[C@H]2C)cc1 | -3.77% (inactive)
COc1ccc(NC(=O)Nc2ccc3c(c2)C(=O)N([C@@H](C)CO)C[C@@H](C)[C@H](CN(C)Cc2ccc(Cl)c(Cl)c2)O3)cc1 | 6.96% (inactive)
Cc1csc(SCC(=O)Nc2ccc(C)c(S(=O)(=O)N(C)C)c2)n1 | 3.71% (inactive)
O=C(C[C@@H]1CC[C@H]2[C@@H](COC[C@@H](O)CN2C(=O)Nc2ccc(Cl)cc2)O1)NC1Cc2ccccc2C1 | 2.05% (inactive)
C[C@H](CO)N1C[C@H](C)[C@H](CN(C)Cc2ccccc2)Oc2ccc(NC(=O)Cc3ccccc3)cc2C1=O | -3.27% (inactive)
CNC(=O)C[C@@H]1CC[C@@H]2[C@H](COC[C@@H](O)CN2S(=O)(=O)c2ccccc2Cl)O1 | 1.56% (inactive)
COc1ccccc1CNC(=O)C[C@@H]1CC[C@@H]2[C@@H](COc3ccc(NC(=O)Nc4ccc(F)c(F)c4)cc3C(=O)N2C)O1 | 0.834% (inactive)
CC(=O)Nc1ccc(NC(=O)CCCNC(=O)c2ccc(Cl)cc2)cc1 | -4.6% (inactive)
